Assay results published in PubChem BioAssay (Tox21).
“And” between values parts separate entries of the source, which are not always exact repeats. Equal entries are not always repeated. Records with an inconclusive call do not appear. Unmarked numbers belong to inactive results. The source made the active and inactive calls. Calls follow the shape of the dose curve; as a rule, active = well fitted cell-killing curve with a large enough effect in the repeat runs; inconclusive = weak or mixed curves, or effect the other way; inactive = no such curve, though single readings can be large or run the other way.

Test: qHTS assay for identifying genotoxic compounds that show differential cytotoxicity against isogenic chicken DT40 cell lines with known DNA damage response pathways - Rev3 mutant cell line (AID 743014); also: nearly all actives have a fitted effect of over 55% in size
Details: chicken DT40 Rev3-/- viability, CellTiter-Glo, 40 h; series mostly up to 68.4 µM; activity, negative = cytotoxicity: at the top concentration
Source text: National Center for Advancing Translational Sciences [NCATS]
NIH Chemical Genomics Center [NCGC]
U.S. Environmental Protection Agency [EPA]
National Institutes of Environmental Health Sciences [NIEHS]
National Toxicology Program [NTP]
U.S. Food and Drug Administration [FDA]
DNA repair pathways play a critical role in cellular homeostasis by repairing DNA damage induced by endogenous processes and xenobiotics. Isogenic chicken DT40 cell lines deficient in different DNA repair pathways can be used to identify genotoxic compounds and aid in characterizing the nature of the DNA damage induced. Two DNA repair-deficient cell lines with disrupted genes, Rad54/Ku70 or Rev3, were used to screen the Tox21 10K compound library. Possible genotoxicity was based on the presence of a significant increase in cytotoxicity in one or more of the DNA repair-deficient cell lines compared to that observed in the parental DNA repair-proficient cell line. CellTiter Glo viability assay (Promega, Madison, WI) was used to measure cell viability in these cells after compound treatment. This assay includes the data from the Rev3 mutant cell line.
Tox21 Assay Protocol Summary:
300 DT40 mutant cells in 5 uL/well were dispensed into white, solid-bottom 1536-well plates using a Multidrop Combi (ThermoFisher Scientific, Waltham, MA) dispenser. After the assay plates were incubated at 37 C/5% CO2 for approximately 0.5 hour, 23 nL of compounds dissolved in DMSO, positive controls or DMSO only was transferred into the assay plate by a pintool work station (Kalypsys, San Diego, CA). The assay plates were incubated at 37 C/5% CO2 for 40 hours. After 5 uL per well of CellTiter-Glo reagent was added into each well of the assay plates, the plates were incubated for 30 min at room temperature and the luminescence intensity of the plates was measured using a ViewLux (PerkinElmer, Shelton, CT) plate reader.
% is scaled to controls: 0 for no effect and ±100 for the full control effect; potency is read from the fitted curve at half-maximal effect.

SMILES	activity, negative = cytotoxicity	Potency
CCC1(c2ccccc2)C(=O)NC(=O)N(C)C1=O (stereo not given)	7.14%	–
O=C(O)/C=C/C(=O)O	–	inactive
Cc1ccc(N(SC(F)(Cl)Cl)S(=O)(=O)N(C)C)cc1	–	0.122 µM (active)
CC(=O)O[C@H]1C[C@H](O[C@H]2[C@@H](O)C[C@H](O[C@H]3[C@@H](O)C[C@H](OC4CC[C@@]5(C)[C@H](CC[C@@H]6[C@@H]5CC[C@]5(C)[C@@H](C7=CC(=O)OC7)CC[C@]65O)C4)O[C@@H]3C)O[C@@H]2C)O[C@H](C)[C@H]1O[C@@H]1O[C@H](CO)[C@@H](O)[C@H](O)[C@H]1O (stereo not given in full)	–	0.473 µM (active)
O=c1ccc2cc(O[C@@H]3O[C@H](CO)[C@@H](O)[C@H](O)[C@H]3O)c(O)cc2o1	-1.07% [at 31.4 µM]	–
CCCSc1cc(OC)c(CCN)cc1OC	–	0.258 µM (active)
C[C@@H](Cc1ccccc1)N(C)C	0.721%	–
Clc1ccccc1-c1ccccc1Cl	-14.7% [at 95 µM]	–
CCN(CC)CCO[C@H]1CC[C@@]2(C)C(=CC[C@@H]3[C@@H]2CC[C@]2(C)C(=O)CC[C@@H]32)C1	–	0.531 µM (active)
C[C@]12CC[C@H]3[C@@H](CCC4=C(O)C(=O)CC[C@@H]43)[C@@H]1CC[C@@H]2OC(=O)CCC1CCCC1	0.638%	–
O=S(=O)(O)c1cc(O)ccc1O	–	inactive
CC(C)C[C@H](CN)CC(=O)O	5.51%	–
C=CCN1CC[C@]23c4c5ccc(O)c4O[C@H]2[C@@H](O)C=C[C@H]3[C@H]1C5	18.9%	–
CC[N+](C)(CC)CCOC(=O)C(O)(c1ccccc1)c1ccccc1	16.1%	–
CC1COC(Cn2cncn2)(c2ccc(Oc3ccc(Cl)cc3)cc2Cl)O1 (stereo not given)	–	0.686 µM (active)
COC1=CC=C2[C@H]3Cc4ccc(OC)c5c4[C@@]2(CCN3C)[C@H]1O5	0.41% [at 31.4 µM]	–
CCc1cc(OC)c(C[C@@H](C)N)cc1OC	–	63.6 µM (active)
CC(C)(O)[C@@H]1[C@H]2OC(=O)[C@@H]1[C@]1(O)C[C@H]3O[C@]34C(=O)O[C@H]2[C@]14C	2.1%	–
CC(=O)OCC(=O)[C@H]1CC[C@H]2[C@@H]3CC[C@H]4C[C@H](O)CC[C@]4(C)[C@H]3C(=O)C[C@]12C	-0.492% [at 31.4 µM]	–
Oc1ccc2c3c1O[C@H]1[C@@H](O)CC[C@@]4(O)[C@@H](C2)N(CC2CCC2)CC[C@]314	-19.6%	–

SMILES	activity, negative = cytotoxicity	Potency
Oc1cc[c]([Hg][Cl])cc1	–	750 nM (active) and 841 nM (active)
COc1ccc(C(c2ccc(OC)cc2)C(Cl)(Cl)Cl)cc1	–	44.4 µM (active)
O=C(Nc1ccccc1-c1ccc(Cl)cc1)c1cccnc1Cl	–	67.4 µM (active)
CN[C@]1(c2ccccc2Cl)CCCCC1=O	-13.2%	–
CN[C@H]1C[C@@H](N)[C@H](O)[C@@H](O[C@@H]2O[C@H](CO)[C@H](O)[C@@H]3OC4(O[C@H]23)O[C@H](C(N)CO)[C@H](O)[C@H](O)[C@H]4O)[C@@H]1O (stereo not given in full)	7.73%	–
CN[C@@H](C)Cc1ccccc1	-8.73%	–
[2H]C([2H])([2H])[C@H](N)Cc1ccccc1	-2.33%	–
O=C1CCO1	0.445%	–
O=P1(N(CCCl)CCCl)NC(OO)CCO1 (stereo not given)	–	13.3 µM (active)
Cc1ccccc1-n1c(C)nc2ccccc2c1=O	–	53.9 µM (active)
OC[C@@H](O)[C@H]1O[C@@H]2O[C@@H](C(Cl)(Cl)Cl)O[C@@H]2[C@H]1O	-3.35%	–
O=C(CCl)c1ccc(Oc2ccc(C(=O)CCl)cc2)cc1	–	29.8 µM (active)
F/C(COc1ccc2c(c1)[nH]c1ccccc12)=C1/CN2CCC1CC2	–	8.41 µM (active)
O=C(OCCN1CCCCC1)C(O)(c1ccccc1)c1ccccc1	3.46%	–
C[C@]12CC[C@@H]3c4ccc(OC(=O)N(CCCl)CCCl)cc4CC[C@H]3[C@@H]1CC[C@@H]2OP(=O)(O)O	-4.34%	–
CN[C@@H]1C[C@@H](c2ccc(Cl)c(Cl)c2)c2ccccc21	–	11.9 µM (active)
CNC(C)Cc1ccccc1 (stereo not given)	2.11%	–
CCCC(C)(COC(N)=O)COC(=O)NC1CC1 (stereo not given)	0.562%	–
Cc1nnc2n1-c1ccc(Cl)cc1C(c1ccccc1Cl)=NC2	6.08%	–
O=C(C[C@@H]1NCCC[C@H]1O)Cn1cnc2cc(Br)c(Cl)cc2c1=O	16.9%	–
